Experimental data as given in PubChem BioAssay (EPA / NIEHS).
Activity calls are given as the source filed them. Rule for the calls: active = hit-call score of the fitted dose curve at least 0.9, where 1 is the maximum; inactive = score below 0.9.

Key:
[1] = ATG_CRE_CIS: Attagene CIS-FACTORIAL HepG2 Assay for human cAMP Responsive Element (CRE) binding protein 3 (AID 2282926); details: HepG2 CRE cis-reporter, Attagene multiplexed mRNA; actives raise or lower the signal
Outline: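 Endogenous CRE-binding activity in HepG2 is reported through a cis-regulated transfected reporter. Following a day of exposure, mRNA levels are determined by reverse transcription PCR and fluorescent fragment analysis; fits run in both directions versus DMSO.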

[2] = target: CCAAT/enhancer-binding protein beta (Homo sapiens) (UniProt P17676); experiment: ATG_C_EBP_CIS: Attagene CIS-FACTORIAL HepG2 Assay for human CCAAT/Enhancer Binding Protein (C/EBP) beta (AID 2282927); details: HepG2 Attagene cis-factorial transcription factor reporter; actives raise or lower the signal
Sequence of CCAAT/enhancer-binding protein beta (Homo sapiens) (P17676 whole entry, looked up): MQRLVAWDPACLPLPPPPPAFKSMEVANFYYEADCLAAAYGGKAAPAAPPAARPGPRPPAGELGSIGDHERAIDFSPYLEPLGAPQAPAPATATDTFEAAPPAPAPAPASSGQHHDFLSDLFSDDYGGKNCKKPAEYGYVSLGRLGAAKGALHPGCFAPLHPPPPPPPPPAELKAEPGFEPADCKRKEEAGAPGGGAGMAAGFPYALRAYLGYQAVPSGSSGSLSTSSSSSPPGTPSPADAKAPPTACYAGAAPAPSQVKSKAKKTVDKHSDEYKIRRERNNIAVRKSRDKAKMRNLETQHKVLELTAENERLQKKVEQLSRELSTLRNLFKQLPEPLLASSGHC
Outline: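 Endogenous transcription factor activity in human liver HepG2 cells is inferred from induction of a CEBPB-linked reporter mRNA. Exposure lasts 24 h; activity is fitted in both directions relative to DMSO.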

[3] = ATG_DR4_LXR_CIS: Attagene CIS-FACTORIAL HepG2 Assay for human Liver X Receptor (LXR), DR4 submotif (AID 2282929); details: HepG2 Attagene DR4 cis-reporter, mRNA transcription; actives raise or lower the signal
Outline: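 Measures endogenous transcription factor activity via a DR4-driven reporter transcript in human HepG2 cells. Compounds incubated 24 h; mRNA quantified by RT-PCR and capillary electrophoresis, analysed as gain or loss of signal versus DMSO.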

[4] = target: Aryl hydrocarbon receptor (Homo sapiens) (UniProt P35869); experiment: ATG_Ahr_CIS: Attagene CIS-FACTORIAL HepG2 Assay for human Aryl Hydrocarbon Receptor (Ahr) (AID 2282930); details: HepG2 AhR cis-factorial reporter transcription; actives raise or lower the signal
Sequence of Aryl hydrocarbon receptor (Homo sapiens) (P35869 whole entry, looked up): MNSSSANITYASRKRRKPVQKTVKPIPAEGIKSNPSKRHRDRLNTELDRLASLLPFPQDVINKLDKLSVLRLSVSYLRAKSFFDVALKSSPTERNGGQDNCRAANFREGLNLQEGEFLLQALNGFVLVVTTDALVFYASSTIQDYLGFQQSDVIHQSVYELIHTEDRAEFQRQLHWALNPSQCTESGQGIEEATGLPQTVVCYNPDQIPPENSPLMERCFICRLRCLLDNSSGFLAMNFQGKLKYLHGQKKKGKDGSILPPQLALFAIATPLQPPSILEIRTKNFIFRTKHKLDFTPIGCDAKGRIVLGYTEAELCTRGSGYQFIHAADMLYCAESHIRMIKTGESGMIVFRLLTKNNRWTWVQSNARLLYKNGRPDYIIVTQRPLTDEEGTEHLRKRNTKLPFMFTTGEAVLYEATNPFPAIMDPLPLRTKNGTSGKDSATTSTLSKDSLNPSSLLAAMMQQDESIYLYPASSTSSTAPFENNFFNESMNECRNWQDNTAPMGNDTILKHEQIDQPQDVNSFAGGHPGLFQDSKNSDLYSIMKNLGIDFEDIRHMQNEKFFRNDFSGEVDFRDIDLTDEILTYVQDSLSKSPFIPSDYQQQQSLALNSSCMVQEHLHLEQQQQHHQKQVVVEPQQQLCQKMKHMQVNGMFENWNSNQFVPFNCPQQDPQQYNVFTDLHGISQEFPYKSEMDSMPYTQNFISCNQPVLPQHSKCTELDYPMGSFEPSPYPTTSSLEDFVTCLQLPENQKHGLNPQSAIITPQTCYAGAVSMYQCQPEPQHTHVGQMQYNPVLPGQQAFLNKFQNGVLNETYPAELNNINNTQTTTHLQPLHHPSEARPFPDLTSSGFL
Outline: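 Transient MRTU transfection of HepG2 → 24 h compound exposure → total RNA, oligo(dT) RT → PCR, 6-FAM extension, HpaI cut → CE fluorescence. DMSO = baseline; bidirectional curve fit.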

[5] = ATG_AP_1_CIS: Attagene CIS-FACTORIAL HepG2 Assay for human Activator Protein 1 (AP-1) (AID 2282931); details: HepG2 Attagene cis-factorial AP-1 reporter mRNA; actives raise or lower the signal
Outline: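 Bidirectional concentration-response fitting against DMSO controls. Underlying signal: reporter mRNA from cis-promoter constructs in transiently transfected HepG2, measured after 24 h by RT-PCR and capillary electrophoresis.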

[6] = ATG_AP_2_CIS: Attagene CIS-FACTORIAL HepG2 Assay for human Activator Protein 2 (AP-2) (AID 2282932); details: HepG2 AP-2 cis-reporter, Attagene transcription factor profiling; actives raise or lower the signal
Outline: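 HepG2, transient MRTU transfection, cis-regulated reporters; 24 h compound exposure; RNA isolated, RT-PCR, 6-FAM labelling, HpaI digest, CE fluorescence. DMSO = negative control/baseline, bidirectional fit.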

[7] = ATG_BRE_CIS: Attagene CIS-FACTORIAL HepG2 Assay for human Bone Morphogenetic Protein (BMP) Response Element (BRE) (AID 2282933); details: HepG2 BMP response element reporter, Attagene transcription factor profiling; actives raise or lower the signal
Outline: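 After a 24 h chemical treatment, transiently transfected HepG2 cells were lysed for RNA; reporter transcripts were quantified by fluorescent RT-PCR and capillary electrophoresis, normalised to DMSO.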

[8] = target: Retinoic acid receptor alpha (Homo sapiens) (UniProt P10276); experiment: ATG_DR5_RAR_CIS: Attagene CIS-FACTORIAL HepG2 Assay for human Retinoic Acid Receptor Alpha (RARE), DR5 submotif (AID 2282934); details: HepG2 Attagene cis-factorial RARE DR5 reporter, mRNA; actives raise or lower the signal;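 for AC50: reporter responds to endogenous RAR alpha beta and gamma in HepG2 not RARA alone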
Sequence of Retinoic acid receptor alpha (Homo sapiens) (P10276 whole entry, looked up): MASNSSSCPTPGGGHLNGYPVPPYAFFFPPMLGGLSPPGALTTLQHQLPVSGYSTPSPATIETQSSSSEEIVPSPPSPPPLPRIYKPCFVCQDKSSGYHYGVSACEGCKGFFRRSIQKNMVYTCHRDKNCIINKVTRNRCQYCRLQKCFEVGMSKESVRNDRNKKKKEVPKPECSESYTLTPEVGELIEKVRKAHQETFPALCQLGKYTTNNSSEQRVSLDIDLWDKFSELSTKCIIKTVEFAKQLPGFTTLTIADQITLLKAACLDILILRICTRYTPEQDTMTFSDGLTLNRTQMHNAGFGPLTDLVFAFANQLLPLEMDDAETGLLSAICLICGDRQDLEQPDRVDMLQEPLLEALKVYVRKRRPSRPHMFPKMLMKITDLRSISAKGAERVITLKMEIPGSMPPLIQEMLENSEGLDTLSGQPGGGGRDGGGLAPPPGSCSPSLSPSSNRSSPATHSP
Outline: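 Transient MRTU transfection of HepG2; 24 h compound treatment; TriZol RNA, oligo(dT) RT, PCR, FAM labelling, capillary electrophoresis. Bidirectional fit vs DMSO. Endogenous TF activity at DR5 RARE.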

[9] = target: Transcription factor E2F1 (Homo sapiens) (UniProt Q01094); experiment: ATG_E2F_CIS: Attagene CIS-FACTORIAL HepG2 Assay for human E2F Transcription Factor 1 (AID 2282935); details: HepG2 Attagene cis-reporter, E2F reporter RNA transcripts; actives raise or lower the signal
Sequence of Transcription factor E2F1 (Homo sapiens) (Q01094 whole entry, looked up): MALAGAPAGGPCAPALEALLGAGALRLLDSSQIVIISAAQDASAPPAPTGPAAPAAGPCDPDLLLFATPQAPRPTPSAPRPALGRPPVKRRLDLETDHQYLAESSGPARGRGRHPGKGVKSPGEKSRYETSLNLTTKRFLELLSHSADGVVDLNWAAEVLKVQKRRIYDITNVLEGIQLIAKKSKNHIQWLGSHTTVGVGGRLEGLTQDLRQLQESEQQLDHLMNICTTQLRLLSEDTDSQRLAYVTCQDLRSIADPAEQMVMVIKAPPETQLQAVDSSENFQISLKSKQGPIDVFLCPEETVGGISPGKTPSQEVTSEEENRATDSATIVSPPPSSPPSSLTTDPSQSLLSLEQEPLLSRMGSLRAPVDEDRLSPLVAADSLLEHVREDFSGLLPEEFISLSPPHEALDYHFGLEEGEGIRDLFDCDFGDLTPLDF
Outline: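 Cis-element reporter mRNA induction in transiently transfected HepG2, 24 h exposure. Activity fitted in both directions relative to DMSO negative control.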

[10] = ATG_E_Box_CIS: Attagene CIS-FACTORIAL HepG2 Assay for human Enhancer Box (E-box) (AID 2282936); details: HepG2 E-box cis-reporter transcription, actives raise or lower the signal
Outline: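 Cells: HepG2 (human liver), transient MRTU transfection. Exposure 24 h. RNA → oligo(dT) RT → PCR → 6-FAM label → HpaI → CE. Activity fitted both directions relative to DMSO.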

[11] = ATG_M_61_CIS: Attagene CIS-FACTORIAL HepG2 Assay for M61 Transcription Factor (Internal Marker) (AID 2282937); details: HepG2 Attagene CIS-FACTORIAL M61 internal marker reporter; actives raise or lower the signal
Outline: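 Fluorescence from labelled cDNA fragments, separated by capillary electrophoresis, quantifies reporter induction. HepG2 cells bearing transiently transfected cis-promoter MRTUs were incubated with test chemical for 24 h; DMSO defined baseline for gain/loss fitting.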

[12] = ATG_CMV_CIS: Attagene CIS-FACTORIAL HepG2 Assay for human CMV (Internal Marker) (AID 2282928); details: HepG2 CMV promoter reporter, transcription factor profiling; actives raise or lower the signal;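 note: endpoint acts as a background internal control marker rather than a target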
Outline: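 Endogenous transcription factor activity read in HepG2 via transfected cis-promoter reporter units. After 24 h dosing, reporter mRNA measured by RT-PCR/capillary electrophoresis; gain or loss of signal fit relative to DMSO.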

Measured: AC50

CC1(C)Cc2cccc(O)c2O1
not listed: [12]
inactive: all other assays above

C=C(C)C#N
not listed: [12]
inactive: all other assays above

CCOC(=O)CP(=O)(OCC)OCC
not listed: [8] | [12]
inactive: all other assays above

O=[N+]([O-])c1ccc2c3c(cccc13)CC2
not listed: [4] | [12]
inactive: all other assays above

O=C(CCl)CCl
active: [1] 24.7 µM | [12] 54 µM | [3] 23.3 µM | [6] 33.4 µM | [10] 30.1 µM
inactive: [4] | [5] | [7] | [9] | [11]

NNC(=S)NN
not listed: [2] | [8]
inactive: all other assays above

Oc1ccc(-c2ccccc2)cc1
active: [12] 44.9 µM | [6] 26.8 µM | [8] 154 µM | [10] 169 µM
not listed: [2]
inactive: all other assays above

Clc1ccc(C2(Cn3cncn3)CC(Br)CO2)c(Cl)c1 (centres undefined)
active: [12] 99.5 µM | [3] 68.1 µM | [4] 27.6 µM | [5] 35.5 µM | [7] 99.5 µM
not listed: [2] | [8]
inactive: all other assays above

CC(=O)OC(c1ccccc1)C(Cl)(Cl)Cl (centres undefined)
not listed: [4] | [8]
inactive: all other assays above

C[C@H]1CCCC(=O)CCC/C=C/c2cc(O)cc(O)c2C(=O)O1
active: [4] 22.5 µM | [7] 64.5 µM
not listed: [8] | [12]
inactive: all other assays above

N#CCCO
not listed: [2] | [12]
inactive: all other assays above

COc1ccccc1OC
not listed: [4]
inactive: all other assays above

ClC1=C(Cl)[C@]2(Cl)[C@@H]3[C@@H](Cl)[C@@H](Cl)C[C@@H]3[C@@]1(Cl)C2(Cl)Cl
not listed: [4] | [8]
inactive: all other assays above

CC(C)c1ccc(CO)cc1
not listed: [4]
inactive: all other assays above

N#Cc1ccccn1
not listed: [12]
inactive: all other assays above

CCOP(=S)(OCC)SCSP(=S)(OCC)OCC
not listed: [12]
inactive: all other assays above

CC(Br)C(=O)O (centres undefined)
not listed: [2]
inactive: all other assays above

CCc1ccccc1N
active: [4] 67.2 µM
not listed: [2] | [12]
inactive: all other assays above

CCC1(c2ccc(N)cc2)CCC(=O)NC1=O (centres undefined)
not listed: [2] | [8]
inactive: all other assays above

CCC[CH2][Sn]([CH2]CCC)([CH2]CCC)[O]C(=O)c1ccccc1
active: [7] 0.218 µM
not listed: [2] | [8]
inactive: all other assays above

O=C1C(Cl)=C(Cl)C(=O)c2ccccc21
active: [4] 1.86 µM
not listed: [12]
inactive: all other assays above

Oc1c(I)cc(I)cc1I
active: [12] 49.3 µM | [4] 34.5 µM | [6] 63.7 µM | [7] 43.2 µM | [10] 4.99 µM
inactive: [1] | [3] | [5] | [9] | [11]

COP(=O)(OC)O/C(=C\Cl)c1cc(Cl)c(Cl)cc1Cl
active: [3] 58.2 µM | [5] 62.4 µM | [6] 26.9 µM | [7] 70.3 µM
not listed: [8] | [12]
inactive: all other assays above

CC(=O)c1cc(C(C)(C)C)cc2c1CCC2(C)C
active: [1] 100 µM | [12] 62.5 µM | [3] 26.1 µM | [5] 70.4 µM | [6] 161 µM | [9] 171 µM
inactive: [4] | [7] | [10] | [11]

Nc1ncc([N+](=O)[O-])s1
active: [4] 62 µM
not listed: [2]
inactive: all other assays above

O=C(O)Cc1ccccc1
not listed: [1] | [8]
inactive: all other assays above

Cl/C=C\C[N+]12CN3CN(CN(C3)C1)C2
active: [3] 41.7 µM | [5] 181 µM | [7] 19.8 µM | [10] 76.9 µM
inactive: [1] | [4] | [6] | [9] | [11]

ClCCBr
not listed: [1] | [8]
inactive: all other assays above

[O-][Cl+2]([O-])O
not listed: [1] | [2]
inactive: all other assays above
